ELG1 repair inh: qHTS screen for small molecules that inhibit ELG1-dependent DNA repair in human embryonic kidney (HEK293T) cells expressing luciferase-tagged ELG1. HEK293T ELG1-luciferase reporter, luminescence, 16 h; DNA damage induced by 5-fluorouridine. Potency, µM (top dose mostly 46.1 µM), actives largely listed as inhibitors. actives 2.3% (n = 330,000); note: nearly all actives have a fitted effect of over 55% in size
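Cells (2,000 per well) received 5-fluorouridine plus test compound or DMSO and were incubated 16 hr at 37 °C, 5% CO2. Luciferase activity was read by luminescence 30 min after ONE-Glo addition; signal suppression marked inhibition of damage-induced ELG1 function.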
KB-3-1 tox: qHTS assay for MDR1-selective chemotherapeutics: Primary screen using the parental adenocarcinoma cell KB-3-1. AID 1347075, 2019. actives 1.4% (n = 400,000). KB-3-1 viability, CellTiter-Glo ATP luminescence, 72 h. Potency, µM (top dose mostly 46.1 µM), hits mostly cytotoxic; note: nearly all actives have a fitted effect of over 60% in size
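Cytotoxicity in the drug-sensitive parental line KB-3-1 was scored as loss of CellTiter-Glo luminescence following 72 h incubation with compound. Values come from curve fitting of normalized concentration-response data.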
KB-V1 MDR tox: qHTS assay for MDR1-selective chemotherapeutics: Primary screen using the drug-selected MDR subline cells KB-V1; actives 3.4% (n = 400,000); KB-V1 MDR cells viability, CellTiter-Glo, 72 h; Potency, µM (doses to about 46.1 µM), most hits filed as cytotoxic; AID 1347076, 2019; note: nearly all actives have a fitted effect of over 60% in size
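Following 72 h at 37 degrees C with compound, KB-V1 cell viability was read by CellTiter-Glo luminescence, medium being phenol-red-free DMEM plus 10% FBS; concentration-response parameters came from normalized, curve-fitted qHTS data.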
MCF10A rereplic: A quantitative high throughput screen for small molecules that induce DNA re-replication in MCF 10a normal breast cells; MCF 10A DNA re-replication, Hoechst nuclear intensity, 48 h; Potency, µM (highest dose often 46.1 µM), actives largely listed as activators; actives 2.9% (n = 350,000); AID 624296, 2012; note: nearly all actives have a fitted effect of over 50% in size
SW480 rereplic: A quantitative high throughput screen for small molecules that induce DNA re-replication in SW480 colon adenocarcinoma cells. SW480 DNA re-replication, Hoechst DNA content imaging, 48 h. Potency, µM (doses to about 46.1 µM), usual class: activators. actives 1.8% (n = 340,000). AID 624297, 2012; note: nearly all actives have a fitted effect of over 55% in size
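DNA re-replication was detected as more nuclei of elevated Hoechst intensity after 48 hr exposure to compound (23 nL pinned per well of 250 cells).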
ELG1 FLuc counter: qHTS screen for small molecules that inhibit ELG1-dependent DNA repair: Hit Confirmation in Cell-Based Luciferin Assay; shares compounds with ELG1 repair inh; Potency, µM (titrated, usually from 46.1 µM), most hits filed as inhibitors; AID 624247, 2012; actives 3% (n = 350); cell-free firefly luciferase luminescence counter-screen, ViewLux
ELG1 Luc conf: HTS assay for small molecules that inhibit ELG1-dependent DNA repair in human embryonic kidney (HEK293T) cells expressing luciferase-tagged ELG1: Hit Confirmation; shares compounds with ELG1 repair inh; HEK293T ELG1-luciferase levels, luminescence; cells co-treated with 5-fluorouridine; Potency, µM (highest dose often 46.1 µM), usual class: inhibitors; actives 68% (n = 670); AID 624248, 2012; note: nearly all actives have a fitted effect of over 55% in size
Target sequence (Q96QE3 whole entry, looked up): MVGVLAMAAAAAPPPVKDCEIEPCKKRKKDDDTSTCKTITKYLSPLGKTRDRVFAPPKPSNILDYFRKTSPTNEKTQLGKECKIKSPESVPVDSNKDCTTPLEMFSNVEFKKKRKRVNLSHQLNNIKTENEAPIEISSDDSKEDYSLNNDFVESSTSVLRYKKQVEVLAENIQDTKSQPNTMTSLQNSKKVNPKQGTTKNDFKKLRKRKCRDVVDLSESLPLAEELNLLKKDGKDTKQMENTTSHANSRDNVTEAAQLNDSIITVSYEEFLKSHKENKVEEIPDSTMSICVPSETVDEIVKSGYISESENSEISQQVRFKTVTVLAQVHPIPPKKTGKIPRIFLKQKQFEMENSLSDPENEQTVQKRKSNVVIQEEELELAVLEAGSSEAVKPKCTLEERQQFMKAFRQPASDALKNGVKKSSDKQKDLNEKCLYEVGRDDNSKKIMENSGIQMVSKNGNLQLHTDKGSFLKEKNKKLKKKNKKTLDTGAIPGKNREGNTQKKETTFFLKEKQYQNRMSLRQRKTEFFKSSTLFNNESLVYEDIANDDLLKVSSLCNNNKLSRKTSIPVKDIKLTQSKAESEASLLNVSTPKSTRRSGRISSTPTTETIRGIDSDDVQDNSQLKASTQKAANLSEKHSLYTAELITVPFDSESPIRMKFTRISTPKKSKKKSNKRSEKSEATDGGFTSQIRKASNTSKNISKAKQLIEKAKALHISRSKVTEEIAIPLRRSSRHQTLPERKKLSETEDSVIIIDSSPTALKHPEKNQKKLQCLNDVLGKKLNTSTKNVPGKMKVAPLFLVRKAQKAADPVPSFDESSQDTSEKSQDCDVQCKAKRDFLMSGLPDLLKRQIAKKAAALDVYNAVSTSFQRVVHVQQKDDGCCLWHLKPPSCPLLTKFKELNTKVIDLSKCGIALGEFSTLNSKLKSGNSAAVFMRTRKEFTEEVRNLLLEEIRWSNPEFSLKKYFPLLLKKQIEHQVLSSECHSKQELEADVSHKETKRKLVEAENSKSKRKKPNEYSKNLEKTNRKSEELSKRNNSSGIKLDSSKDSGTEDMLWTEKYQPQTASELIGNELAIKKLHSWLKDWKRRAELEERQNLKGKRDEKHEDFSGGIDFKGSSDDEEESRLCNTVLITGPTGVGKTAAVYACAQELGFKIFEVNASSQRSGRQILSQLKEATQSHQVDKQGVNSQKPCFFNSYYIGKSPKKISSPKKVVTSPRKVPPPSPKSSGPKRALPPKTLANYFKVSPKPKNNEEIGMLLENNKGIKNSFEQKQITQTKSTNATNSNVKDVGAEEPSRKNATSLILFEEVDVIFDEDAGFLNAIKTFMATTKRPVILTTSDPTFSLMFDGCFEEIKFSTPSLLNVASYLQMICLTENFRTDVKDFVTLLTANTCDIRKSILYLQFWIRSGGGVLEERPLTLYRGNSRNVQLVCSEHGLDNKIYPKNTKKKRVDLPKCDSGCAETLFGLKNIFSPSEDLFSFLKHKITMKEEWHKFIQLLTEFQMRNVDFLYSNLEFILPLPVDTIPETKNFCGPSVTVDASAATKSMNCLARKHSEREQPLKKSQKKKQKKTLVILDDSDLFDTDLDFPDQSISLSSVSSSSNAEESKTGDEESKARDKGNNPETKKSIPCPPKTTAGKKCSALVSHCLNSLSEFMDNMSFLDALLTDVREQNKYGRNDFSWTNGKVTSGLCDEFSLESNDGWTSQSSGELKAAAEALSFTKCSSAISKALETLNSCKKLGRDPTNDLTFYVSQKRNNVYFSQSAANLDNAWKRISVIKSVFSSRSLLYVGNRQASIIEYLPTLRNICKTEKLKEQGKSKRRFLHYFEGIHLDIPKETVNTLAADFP
ELG1-Luc MMS: MMS-stimulated human ELG1 repair inhibition, confirmed; shares compounds with ELG1 repair inh; HEK293T luciferase-tagged ELG1 level, MMS stimulated; Potency, µM (top dose mostly 46.1 µM), most hits filed as inhibitors; actives 53% (n = 670); note: nearly all actives have a fitted effect of over 60% in size
ELG1 5FU viab: qHTS screen for small molecules that inhibit ELG1-dependent DNA repair: Hit Confirmation with 5FU Viability | AID 624250, 2012 | Potency, µM (series often up to 46.1 µM), usual class: cytotoxic | shares compounds with ELG1 repair inh | cell viability with 5-FU, ELG1-dependent repair | 670 tested, under 10 active;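 note: ELG1-luc HEK293T cells cotreated with 5-fluorouridine at 10 µM final; viability measured 16 h after compound addition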
ELG1 MMS viab: qHTS screen for small molecules that inhibit ELG1-dependent DNA repair: Hit Confirmation with MMS Viability; shares compounds with ELG1 repair inh; Cell viability with MMS, ELG1-dependent DNA repair; Potency, µM (doses to about 46.1 µM), usual class: cytotoxic; actives 33% (n = 670);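 note: ELG1-luc HEK293T cells co-treated with 10 µM MMS; viability read 16 h after compound addition; nearly all actives have a fitted effect of over 60% in size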
Cell viab unstim: qHTS screen for small molecules that inhibit ELG1-dependent DNA repair: Hit Confirmation with Unstimulated Viability Assay; actives 8% (n = 900); AID 624252, 2012; shares compounds with ELG1 repair inh; cell viability counter-screen, unstimulated, luminescence; Potency, µM (titrated, usually from 45.9 µM), actives largely listed as cytotoxic;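 note: compound exposure lasted 16 hours before reading; nearly all actives have a fitted effect of over 55% in size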
FLuc enzyme: qHTS screen for small molecules that inhibit ELG1-dependent DNA repair: Hit Confirmation in Biochemical Luciferin Assay; shares compounds with ELG1 repair inh; Potency, µM (highest dose often 57.5 µM), most hits filed as inhibitors; actives 10% (n = 350); purified firefly luciferase, luminescence counter-screen; AID 624253, 2012
Hits are given with their value; – = inactive; ? = inconclusive; · = no result given; [ ] = remark or other dose. Compounds with a hit are over-represented: about 8.1% of the library has one in this group of screens. Calls come from the whole dose curve; as a rule, active = well fitted curve in the direction sought with a large enough effect; inconclusive = small, poorly fitted or top-dose-only effect, or another doubt; inactive = no such curve, though single readings can be large; an effect the other way counts as inactive or inconclusive.

SMILES	ELG1 repair inh	KB-3-1 tox	KB-V1 MDR tox	MCF10A rereplic	SW480 rereplic	ELG1 Luc conf	ELG1-Luc MMS	ELG1 5FU viab	ELG1 MMS viab	Cell viab unstim	others
CN(C)c1ccc(/C=C2\CCc3ccccc32)cc1	·	?	?	·	·	·	·	·	·	–
Cc1cc(C(=O)COc2ccccc2C(N)=O)c(C)n1CC1CCCO1 (configuration not stated)	?	–	4.6µM	–	–	?	1µM	–	1.3µM	?
CCc1ccc(OCC2c3cc(OC)c(OC)cc3CCN2C(=O)c2ccc(S(=O)(=O)N3CCCC3)cc2)cc1 (configuration not stated)	·	–	?	·	·	·	·	·	·	·
CC(C)n1cnc2c(NCc3ccccc3)cc(N[C@H](C)CO)cc21	4.1µM	?	–	?	0.65µM	7.9µM	0.44µM	16µM	0.71µM	8.9µM
COC(=O)c1ccc(CNC(=O)c2ccccc2C(=O)NCC2(CBr)OCCO2)cc1	·	–	–	·	·	·	·	·	·	·
Cc1cc2ncc(-c3ccccc3)nc2cc1C	?	–	–	–	?	·	·	·	·	?
CCCN(CCC)c1ncnc2nc[nH]c12	1.64µM	–	–	–	–	4.45µM	?	–	–	–
CC(=O)c1ccc(-n2c(C)c(C(C)=O)c3cc(O)ccc32)cc1	2.06µM	–	–	–	–	?	–	–	–	–
Cc1cc(=O)oc2cc(NC(=O)c3ccc(OC(F)F)cc3)ccc12	?	–	–	–	?	·	·	·	·	–
COc1ccc(CN2CCN(CC(=O)Nc3ccccc3C(=O)NC3CC3)CC2)cc1F	2.59µM	–	–	–	–	7.05µM	?	?	–	–
O=C(CN1CCCCC1)NC(=O)NC1CCCC1	–	–	–	–	–	·	·	·	·	·
CCCCCCCCCC(=O)NNC(=O)c1c(O)c2ccccc2n(CC)c1=O	–	?	?	–	–	·	·	·	·	·
Cc1c(C)n(CCCN(C)C)c2ncnc(Nc3ccccc3)c12	?	–	–	?	–	·	·	·	·	·
COc1ccc(-c2nc3c(c(SCC(=O)N4CCOCC4)n2)Cc2c(CO)cnc(C)c2O3)cc1	1.3µM	–	–	?	–	3.5µM	?	–	–	–	ELG1 FLuc counter=–;FLuc enzyme=–
O=C(CN1CCN(CCC(=O)Nc2ccccc2F)CC1)Nc1ccc(F)cc1	–	–	–	–	–	·	·	·	·	·
Cc1cc(C(=O)N2CCCC2(C)C(=O)NCC(C)C)nn1C(C)(C)C (configuration not stated)	·	–	–	·	·	·	·	·	·	·
COc1cccc(CNC(=O)CSc2n[nH]c(-c3ccccc3Cl)n2)c1OC	·	–	–	·	·	·	·	·	·	·
OCc1nc2ccccc2n1Cc1ccc(Cl)cc1	–	–	–	–	–	·	·	·	·	·
CC(Oc1ccccc1F)C(=O)NC1CCS(=O)(=O)C1 (configuration not stated)	–	–	–	–	–	·	·	·	·	·
O=C(Cn1cnc2cc([N+](=O)[O-])ccc2c1=O)Nc1cccc(S(=O)(=O)N2CCOCC2)c1	3.3µM	–	–	?	–	?	–	?	–	?
O=C(CCc1nnc2ccc(NCc3ccccc3)nn12)NC1CCCC1	–	–	–	–	–	·	·	·	·	·
Cc1cc(C(=O)COC(=O)c2ccc(F)cc2)c(C)n1C	?	–	–	–	–	·	·	·	·	?
Cc1cc(=O)n2[nH]c(SCc3ccccc3Cl)nc2n1	–	–	–	?	–	·	·	·	·	·
COCCNC(=S)N(C)[C@H]1C[C@H]2c3cc(Oc4ccccc4C)ccc3CCN2C(=O)[C@H]1[C@H](C)O	·	–	–	·	·	·	·	·	·	·
COc1ccc2c(c1)c(CC(=O)Nc1cc(C)c(OC)c(C)c1)c(C)n2C(=O)c1ccc(Cl)cc1	·	–	–	·	·	·	·	·	·	·
SMILES	ELG1 repair inh	KB-3-1 tox	KB-V1 MDR tox	MCF10A rereplic	SW480 rereplic	ELG1 Luc conf	ELG1-Luc MMS	ELG1 5FU viab	ELG1 MMS viab	Cell viab unstim	others
CCOC(=O)c1ccc(-c2cccc(-c3cc(=O)oc4cc(OC)cc(OC)c34)c2)cc1	–	–	–	?	?	·	·	·	·	·
CC(C)(C)C(=O)Nc1cccc(-c2nnc(-c3cccc(NC(=O)C(C)(C)C)c3)o2)c1	4.6µM	–	–	–	–	7.9µM	?	–	–	?
Cn1c(=O)c2c(nc(SCCN3CCCCC3)n2C)n(C)c1=O	–	–	–	–	–	·	·	·	·	·
CC1=C(C(=O)OCc2ccc3c(c2)OCO3)C(c2ccc(Cl)cc2)NC(=O)N1 (configuration not stated)	0.231µM	?	11.6µM	?	–	0.199µM	0.889µM	–	?	?	ELG1 FLuc counter=?;FLuc enzyme=–
O=S1(=O)N=C(Oc2ccccc2-c2ccccc2)c2ccccc21	·	–	?	·	·	·	·	·	·	·
COc1ccc(/C=N/NC(=O)c2ccoc2C)cc1CN1CCN(c2ccc(F)cc2)CC1	2.6µM	–	–	–	–	2.5µM	–	?	–	?
COCC(C)n1c(C)cc(C(=O)COC(=O)c2cc(=O)[nH]c3ccccc23)c1C (configuration not stated)	?	–	20.6µM	–	–	·	·	·	·	–
O=C(COC(=O)c1cc(=O)[nH]c(=O)[nH]1)Nc1cccc(Cl)c1	–	–	–	–	–	·	·	·	·	·

Source: PubChem BioAssay
